Results published in PubChem BioAssay (NCATS).
Inconclusive results are not listed. A number with no mark means an inactive call. Activity calls are given as the source filed them. The call rests on the fitted dose curve; in most records, active means well fitted cell-killing curve with a large enough effect; inconclusive means small, poorly fitted or top-dose-only effect, or effect the other way; inactive means flat fitted curve, though single readings scatter.

Test: qHTS assay for cell viability of the p53RE-bla HCT-116 cell line (AID 743292); further: nearly all actives have a fitted effect of over 55% in size
Settings: p53RE-bla HCT-116 viability, ATP luminescence, 16 h; series mostly up to 95 µM; activity change, negative = cytotoxicity: at the top concentration
How it was run: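 After plating at 4,000 cells per well and a 5 h rest at 37 C, HCT-116 cells carrying p53RE-bla received test chemicals in DMSO. Sixteen hours later at 37 C, CellTiter-Glo was added and luminescence recorded following 30 min at room temperature.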
On the % scale 0 is the no-effect control and ±100 the full control effect; potency means the concentration at half of the fitted maximal effect.

Row | SMILES | Potency | activity change, negative = cytotoxicity
1 | CN(C)c1ccc(C(=C2C=CC(=[N+](C)C)C=C2)c2ccccc2)cc1 | 3.98 µM (active) | –
2 | CCCCCCCCCCCCCCCCCC(=O)O | inactive | –
3 | O=C(O)c1ccccc1Nc1cccc(C(F)(F)F)c1 | – | -18.8%
4 | O=C(O)c1cc(O)c(O)c(O)c1 | – | -13%
5 | CCCCCCCCCCCCCCCC(=O)OC(C)C | – | 12.6%
